Measurements taken from PubChem BioAssay (Tox21).
Results filed as inconclusive are left out. Calls of active or inactive are those of the source. Unless noted, calls follow the shape of the dose curve; as a rule, active = well fitted curve in the direction sought with a large enough effect in the repeat runs; inconclusive = weak or mixed curves; inactive = no such curve, though single readings can be large; an effect the other way counts as inactive or inconclusive.

Key:
[1] = qHTS assay to identify small molecule agonists of the RXR signaling pathway - cell viability counter screen (AID 1159529);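 also: HEK 293T cells carrying an RXR-alpha UAS beta-lactamase reporter; nearly all actives have a fitted effect of over 50% in size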
How it was run: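 Tox21 10K compounds were tested for cytotoxicity against GeneBLAzer RXR-alpha HEK 293T cells grown in 2% charcoal-stripped FBS. Exposure lasted 16 hr at 37 C, 5% CO2; viability read by CellTiter-Glo luminescence.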

[2] = qHTS assay to identify small molecule antagonists of the retinoid acid receptor (RAR) signaling pathway - cell viability counter screen (AID 1159551); also: nearly all actives have a fitted effect of over 35% in size
How it was run: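 Cytotoxicity counter screen: ATP content quantified by CellTiter-Glo luminescence in C3RL4 cells treated 6 hr at 37 C with compound and retinol (1 uM final). Cells plated at 1,000/well and cultured overnight before dosing.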

[3] = qHTS assay to identify small molecule antagonists of the retinoic acid receptor (RAR) signaling pathway (AID 1159552; also: nearly all actives have a fitted effect of over 50% in size)
How it was run: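 Overnight-plated C3RL4 reporter cells get compound, then retinol to 1 uM final; plates sit 6 hr at 37 C, 5% CO2. A luciferase reagent is added and light output recorded after 30 min at room temperature.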

[4] = qHTS assay to identify small molecule agonists of the retinoic acid receptor (RAR) signaling pathway (AID 1159553); conditions: C3RL4 RARE luciferase reporter, agonist, 6 h; activation: at 73.3 µM (top of the series) unless noted
How it was run: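 Luminescence was measured 30 min after luciferase reagent addition at room temperature. Before that, C3RL4 reporter cells (1,000 per well, plated overnight) were treated with compound for 6 hr at 37 C and 5% CO2.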

[5] = target: Luciferin 4-monooxygenase (Photinus pyralis) (UniProt P08659); assay: qHTS assay to identify small molecule inhibitors of firefly luciferase (AID 1224835); also: nearly all actives have a fitted effect of over 25% in size
Luciferin 4-monooxygenase (Photinus pyralis), sequence (P08659 whole entry, looked up): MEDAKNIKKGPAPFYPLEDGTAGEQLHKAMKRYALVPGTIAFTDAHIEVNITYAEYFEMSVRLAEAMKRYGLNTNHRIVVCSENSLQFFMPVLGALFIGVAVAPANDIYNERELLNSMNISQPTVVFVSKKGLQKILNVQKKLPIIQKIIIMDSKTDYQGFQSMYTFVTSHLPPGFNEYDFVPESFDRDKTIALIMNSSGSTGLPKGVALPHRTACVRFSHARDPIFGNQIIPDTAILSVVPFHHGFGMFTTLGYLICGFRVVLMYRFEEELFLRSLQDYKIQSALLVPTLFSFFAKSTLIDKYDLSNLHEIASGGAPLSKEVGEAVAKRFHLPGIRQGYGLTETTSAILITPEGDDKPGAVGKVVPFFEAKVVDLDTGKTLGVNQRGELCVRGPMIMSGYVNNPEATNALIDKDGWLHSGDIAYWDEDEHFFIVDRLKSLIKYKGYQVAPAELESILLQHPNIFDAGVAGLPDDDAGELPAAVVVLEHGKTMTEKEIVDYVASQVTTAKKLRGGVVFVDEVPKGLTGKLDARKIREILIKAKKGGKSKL
How it was run: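 Quantitative HTS format; KM concentrations of both substrates. Purified P. pyralis FLuc activity quantified from luminescence images.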

[6] = qHTS assay to identify small molecule agonists of the constitutive androstane receptor (CAR) signaling pathway - cell viability counter screen (AID 1224836); also: nearly all actives have a fitted effect of over 45% in size
How it was run: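 Fluorescence from CellTiter-Fluor indicates live cells after 23 h exposure. The human hepatoma line expresses hCAR and a CYP2B6-2.2kb reporter. Incubation medium contains 0.75 uM PK11195 (final).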

[7] = qHTS assay to identify small molecule antagonists of the constitutive androstane receptor (CAR) signaling pathway - cell viability counter screen (AID 1224837); also: nearly all actives have a fitted effect of over 45% in size
How it was run: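 Cytotoxicity counter-screen: CellTiter-Fluor fluorescence after 23 h compound exposure (15-point qHTS) in double-stable HepG2-CYP2B6-hCAR cells, with 50 nM CITCO added.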

[8] = target: Nuclear receptor subfamily 1 group I member 3 (Homo sapiens) (UniProt Q14994); assay: qHTS assay to identify small molecule antagonists of the constitutive androstane receptor (CAR) signaling pathway (AID 1224838);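 also: HepG2 cells stably expressing hCAR with CYP2B6 luciferase reporter stimulated by CITCO; nearly all actives have a fitted effect of over 40% in size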
Nuclear receptor subfamily 1 group I member 3 (Homo sapiens), sequence (Q14994 whole entry, looked up): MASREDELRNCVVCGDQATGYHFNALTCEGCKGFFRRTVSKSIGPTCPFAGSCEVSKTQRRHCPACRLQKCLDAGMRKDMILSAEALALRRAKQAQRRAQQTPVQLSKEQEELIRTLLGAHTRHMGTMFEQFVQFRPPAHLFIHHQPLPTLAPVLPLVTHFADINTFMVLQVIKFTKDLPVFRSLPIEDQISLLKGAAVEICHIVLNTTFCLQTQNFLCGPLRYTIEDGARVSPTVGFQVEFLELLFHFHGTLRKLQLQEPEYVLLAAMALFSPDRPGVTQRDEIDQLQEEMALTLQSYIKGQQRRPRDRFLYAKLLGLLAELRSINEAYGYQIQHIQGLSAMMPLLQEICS
How it was run: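 Antagonism measured as luciferase signal (ONE-Glo, 30 min, room temperature) in CAR-stimulated cells: HepG2-CYP2B6-hCAR double-stable line exposed 24 hr at 37 C to compound in a 15-point series plus 50 nM CITCO.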

[9] = target: Nuclear receptor subfamily 1 group I member 3 (Homo sapiens) (UniProt Q14994); assay: qHTS assay to identify small molecule agonists of the constitutive androstane receptor (CAR) signaling pathway (AID 1224839);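 also: HepG2 cells stably carrying human CAR and a CYP2B6 luciferase reporter; nearly all actives have a fitted effect of over 15% in size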
How it was run: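 Stable hCAR/CYP2B6-2.2kb HepG2 line in DMEM with 10% FBS; compounds (15 concentrations) and 0.75 uM PK11195 final, 24 h at 37 C/5% CO2, then ONE-Glo luminescence after 30 min.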

[10] = qHTS assay to identify small molecule antagonists of the estrogen related receptor signaling pathway with the pleiotropic PPARgamma coactivator (PGC) from Tox21 10K library - cell viability counter screen (AID 1224840; active = well fitted cell-killing curve with a large enough effect in the repeat runs, not every such curve was filed as active; also: nearly all actives have a fitted effect of over 40% in size)
How it was run: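 Counter-screen for cytotoxicity: after 17.5 h compound exposure at 37 C, CellTiter-Fluor reagent added to PGC/ERR cells for 30 min and fluorescence read. Cells were seeded at 2,000 per well 6 h before dosing.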

[11] = target: Thyrotropin receptor (Homo sapiens) (UniProt P16473); assay: qHTS assay to identify small molecule agonists of the thyroid stimulating hormone receptor (TSHR) signaling pathway (AID 1224843; calls by dose curve; also: nearly all actives have a fitted effect of over 45% in size)
Thyrotropin receptor (Homo sapiens), sequence (P16473 whole entry, looked up): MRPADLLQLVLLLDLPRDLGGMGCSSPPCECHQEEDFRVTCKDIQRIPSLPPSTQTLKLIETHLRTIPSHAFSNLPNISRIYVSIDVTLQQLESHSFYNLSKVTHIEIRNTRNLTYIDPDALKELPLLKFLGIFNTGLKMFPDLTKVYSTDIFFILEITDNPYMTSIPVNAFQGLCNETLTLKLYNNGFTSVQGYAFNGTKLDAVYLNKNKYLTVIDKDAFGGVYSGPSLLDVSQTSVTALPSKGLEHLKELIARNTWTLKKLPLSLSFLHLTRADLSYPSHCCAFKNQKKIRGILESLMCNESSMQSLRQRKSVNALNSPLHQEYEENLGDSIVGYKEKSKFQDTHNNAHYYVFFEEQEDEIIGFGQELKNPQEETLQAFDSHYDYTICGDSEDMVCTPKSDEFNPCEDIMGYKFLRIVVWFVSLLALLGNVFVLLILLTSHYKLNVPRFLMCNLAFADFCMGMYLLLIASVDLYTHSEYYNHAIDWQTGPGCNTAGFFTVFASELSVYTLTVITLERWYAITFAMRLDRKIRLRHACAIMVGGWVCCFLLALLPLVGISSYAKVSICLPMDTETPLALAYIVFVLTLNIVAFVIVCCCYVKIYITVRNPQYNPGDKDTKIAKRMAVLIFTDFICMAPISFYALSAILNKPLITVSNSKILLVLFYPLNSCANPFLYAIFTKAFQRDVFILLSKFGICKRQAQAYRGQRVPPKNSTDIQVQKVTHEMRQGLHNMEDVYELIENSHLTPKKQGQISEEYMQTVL
How it was run: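 Compounds are titrated over 15 concentrations, in triplicate, onto TSHR-HEK293 cells seeded at 800/well. Plates sit 30 min at room temperature before cAMP-d2 and anti-cAMP cryptate are added; signal is read after a further hour.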

[12] = qHTS assay to identify small molecule antagonists of the estrogen related receptor (ERR) signaling pathway from Tox21 library - cell viability counter screen (AID 1224834); also: nearly all actives have a fitted effect of over 30% in size
How it was run: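 CellTiter-Fluor fluorescence, read after 30 min at 37 C, measures viability of ERR cells. Cells plated at 2,000/well and incubated 6 h before pin-tool compound addition, then exposed 17.5 hours at 37 C.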

Measured: Potency

CC(C)=CCC/C(C)=C/C=O
not listed: [12]
inactive: all other assays above

Cc1ccc([N+](=O)[O-])cc1N
not listed: [12]
inactive: all other assays above

CS(=O)(=O)c1ccc(Cl)cc1
not listed: [11] | [12]
inactive: all other assays above

CCCOCC(C)O (stereo unspecified)
not listed: [8] | [9] | [12]
inactive: all other assays above

Cc1ccncc1
not listed: [8] | [9] | [11] | [12]
inactive: all other assays above

CC(C=O)Cc1ccc(C(C)(C)C)cc1 (stereo unspecified)
not listed: [5] | [12]
inactive: all other assays above

CC(=O)OC/C=C(\C)CCC=C(C)C
not listed: [11] | [12]
inactive: all other assays above

NCCNCCNCCN
not listed: [5]
inactive: all other assays above

CCCCCCCCO
not listed: [12]
inactive: all other assays above

CO[Si](CCCNCCN)(OC)OC
not listed: [8] | [9]
inactive: all other assays above

C[Si](C)(C)N[Si](C)(C)C
not listed: [12]
inactive: all other assays above

C=C(C)CC(C)(C)C
not listed: [8] | [9] | [12]
inactive: all other assays above
